# Legend:
# Assay in all cases: PBM binding z-score (relative to random genomic background probes); higher = stronger binding; sequences stand for … in GC…GCGATTGACAGCGTAGAATGAAGG
# [1] = tested on: RARb homodimer (NR concentration 270 nM)
# Outline: (§1)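 The probes on custom Agilent 4×180K protein-binding microarrays were double-stranded, with 34-nt variable regions bearing direct-repeat seeds, single-nucleotide variants, half-site ablations and random human genomic background sequences. Incubation lasted 1 h with ligand-free nuclear receptor dimers in PBS pH 7.4, 2% milk, 0.02% Triton X-100, 1 mM DTT, 0.2 mg/mL BSA and 0.4 mg/ml salmon testes DNA. Antibodies against each partner (one per run) detected bound dimers, and fluorescence scans were regression-normalized. Binding z-scores take the random background probes as reference.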
# [2] = tested on: RARg:RXRa (NR concentration 270 nM, RXRa partner concentration 90 nM)
# Outline: as §1
# [3] = tested on: RARg homodimer (NR concentration 270 nM)
# Outline: as §1
# [4] = tested on: RXRa DBDmut IVT, anti-RXR (DBD mutation: RXRa K156A/R161A, NR concentration 90 nM)
# Outline: as §1
# [5] = tested on: RXRa homodimer (NR concentration 180 nM)
# Outline: as §1
# [6] = tested on: THRa:RXRa (NR concentration 90 nM, RXRa partner concentration 90 nM)
# Outline: as §1
# [7] = tested on: THRa homodimer (NR concentration 90 nM)
# Outline: as §1
# [8] = tested on: VDR:RXRa (NR concentration 270 nM, RXRa partner concentration 90 nM)
# Outline: as §1
# [9] = tested on: VDR homodimer (NR concentration 270 nM)
# Outline: as §1
Sequence,PBM binding z-score [1],PBM binding z-score [2],PBM binding z-score [3],PBM binding z-score [4],PBM binding z-score [5],PBM binding z-score [6],PBM binding z-score [7],PBM binding z-score [8],PBM binding z-score [9]
TTACCAAGGTGGGCTGAGGTCGTTGATCCAACTC,1.04,0.249,-0.257,0.273,0.833,3.77,1.5,2.6,2.06
CCTACTGTGCCAAGGTCATTGATCAGTCAAAGCA,3.73,3.88,3.24,2.18,3.4,3.68,3.43,3.52,3.63
CGAACTTGGTCAAGGACAGTGAATCTCCGCACGC,0.692,0.479,1.1,0.243,0.275,1.89,1.37,-0.245,-0.254
ATCTCTAGGTAACCAAGTTCAGAGAATGCCGAAC,1.48,0.849,1.13,0.821,0.723,1.46,0.471,4.26,2.7
CATACAGGGTCAGCAAGGCCAGAGTAGGGACGGC,3.4,4.63,5.18,1.92,4.64,3.29,1.03,5.7,2.08
TCTTGTAGATCAGCAGGTTAATAAAGCTGGCCAA,-0.292,-0.0895,-0.342,0.531,0.393,0.0327,-0.292,0.526,-0.451
GCTAGCAGGCGATTTGGGTCACTCAATGACGGGC,1.23,0.467,0.586,-0.454,0.643,1.91,0.374,-0.205,-0.295
AGAATGAGGTTAAGATCAAGGAAACAGAATACAT,0.789,2.02,1.57,1.13,2.68,2.39,0.555,1.09,0.551
TCTCGTTGGTCAAAGGTCACACACTCGAAATGCG,5.23,7.05,6.09,1.99,8.17,4.2,2.63,5.25,2.94
GATACAGGGTCAGCTAGAGGCCAGAGTTTGGAAA,3.66,6.53,4.92,1.38,4.29,3.04,0.526,3.36,1.17
AGTCAAAGTTCACTAGGTAATGTAAGATTCAGCT,3.71,4.84,5.6,4.39,3.73,1.91,-0.139,3.84,3.81
TAGCCTAGGTCAGATCGGACCAGTATACGCTATA,1.86,2.7,3.46,-0.00524,1.46,2.55,-0.155,0.34,-0.597
CGTCCAAGGTCAATGCTAGGTCAGAGAAAGCATT,5.02,7.59,7.07,3.6,6.03,4.58,3,4.76,2.77
ATACCAAGGGGATCGTGAGGTCGTTGATACTAAC,1.03,0.522,0.278,0.533,0.933,2.89,1.66,1.88,2.27
ACTAGCAGGCCAAGGGTCTCTCAAGATTAGTCCG,-0.0592,-0.0301,0.272,-0.533,0.0173,-0.234,-0.93,-0.657,-0.872
ACAGACAGATGATGAAGGTAACTCAGGCTATCAT,0.176,0.199,0.513,-0.152,0.225,0.742,0.192,0.0494,0.335
